The results in this text go back to PubChem BioAssay (NCI).

“And” between values parts separate entries of the source, which are not always exact repeats. Equal values may be shown once. About 83,000 compounds went through this panel and 20% of them were active in at least one assay; those are over-represented in the sample as a whole.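 Note: values are percent growth. 100 is the growth of untreated cells, values between 100 and 0 indicate rising inhibition; between -100 and 0 indicates cell death.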 A number with no mark means an inactive call. The source made the active and inactive calls. How the source made its calls: active means growth percent below 10; inactive means the rest.

Test in all cases: NCI-60 one-dose screen, 48 h (100 = growth as untreated, 0 = no growth, -100 = all killed)
Settings in all cases: 10 µM unless noted

Assay [1] deals with NCI-H23 lung.
The test system of assay [2] is NCI-H226 lung.
The test system of assay [3] is NCI-H322M lung.
Assay [4] concerns HOP-62 NSCLC.
The test system of assay [5] is NCI-H460 lung.
In assay [6] the test system is HOP-92 NSCLC.
Assay [7] concerns NCI-H522 lung.
Assay [8] relates to A549/ATCC NSCLC.
Assay [9] deals with 786-0 renal.
The subject of assay [10] is COLO 205 colon.
Assay [11] concerns DU-145 prostate.
For assay [12], the system named is K-562 leukemia.
Assay [13] relates to MALME-3M melanoma.
In assay [14] the test system is MDA-MB-231 breast.
Assay [15] has as its system RXF 393 renal.
Assay [16] has as its system SF-268 CNS.
Assay [17] relates to SF-295 CNS.
Assay [18] relates to SF-539 CNS.
Assay [19] concerns M14 melanoma.
Assay [20] has as its system UACC-257 melanoma.

Regarding `O=C/C=C/c1ccco1`, the growth in assay [1] was 101%; in assay [2], 107%; in assay [3] it was 111%; in assay [4], 94.7%; in assay [5], 111%; in assay [6] it was 94.3%. Besides, the growth in assay [7] is 92%; in assay [8] it was 85.6%; in assay [9], 100%; in assay [10], 115%; in assay [11], 108%; in assay [12] it was 88.8%. The growth in [13] is 98.8%; in assay [14] it was 99.4%; in assay [15], 119%; in assay [16], 102%; in [17], 99.9%; in assay [18], 100%. The growth in assay [19] is 102%.
For `COc1cc2c(cc1OC)[C@@H]1C(=O)c3ccc4c(c3O[C@@H]1CO2)C[C@H](C(C)C)O4`, the growth is 34.2% in assay [1]; 62.8% in [2]; 82.1% in [3]; 63.6% in assay [4]; 51.5% in assay [5]; 57.3% in assay [6]. In addition, the growth was 30.5% in assay [7]; 65.5% in assay [8]; 60.2% in [9]; 82.4% in [10]; 85.5% in [11]; 19.9% in assay [12]. Further, the growth was 56.5% in assay [13]; 78.3% in assay [14]; 102% in assay [15]; 79.7% in [16]; 18.6% in [17]; 70.7% in assay [18]. Moreover, the growth in assay [20] is 58%; in assay [19], 75.4%.
As to `CCN1C(=O)CC(=O)N(CC)C1=S`, the growth in assay [1] is 82%; in assay [2] it was 103%; in [3] it was 102%; in assay [4] it was 172%; in assay [5], 107%; in assay [6] it was 92.1%. Also, the growth in [7] is 84.1%; in [8], 109%; in [9], 97.6%; in assay [10], 115%; in [11], 122%; in [12] it was 107%. In addition, the growth in assay [13] is 95.8%; in assay [14] it was 107%; in [15], 100%; in assay [16], 101%; in [17], 111%; in assay [18], 96.9%. Moreover, the growth in assay [20] is 102%; in assay [19], 105%.
On to `COc1ccc(O)c2c(=O)c3c(OC)cc4c(c3oc12)[C@@H]1C=CO[C@@H]1O4`, for which the growth is 6.73% (active) in [1]; 36.8% in assay [2]; 42.4% in [3]; 36.6% in [4]; 8.73% (active) in assay [5]; 70.5% in assay [6]. Besides, the growth is 41.9% in [7]; 50% in [8]; 74.6% in assay [9]; 36.1% in [10]; 21.9% in assay [11]; 101% in [12]. For the same compound, the growth was 62.8% in assay [13]; 67% in assay [14]; 61.6% in [15]; 54.9% in [16]; 81.6% in [17]; 37.9% in [18]. The growth in assay [20] was 89.6%; in [19], 67.4%.
Consider `O=C(O)C(O)c1ccc(Cl)cc1` (centres undefined), for which the growth in [1] is 99.1% and 107%; in [2], 97% and 103%; in assay [3], 101% and 118%; in assay [4], 107%; in assay [5], 106% and 114%; in assay [6], 112%. The growth is 100% and 88.1% in assay [7]; 107% and 95.6% in [8]; 97.6% and 96.7% in assay [9]; 106% and 116% in assay [10]; 112% and 109% in assay [11]; 118% in assay [12]. Also, the growth is 110% and 102% in assay [13]; 96.8% and 119% in assay [14]; 88.5% and 122% in assay [15]; 110% and 101% in assay [16]; 101% and 116% in assay [17]; 97.5% and 118% in assay [18]. For the same compound, the growth in [20] was 109% and 91.8%; in assay [19], 99.9% and 104%.
Regarding `O=C(Cc1ccccc1)NC(O)C(Cl)(Cl)Cl` (centres undefined), the growth was 102% in assay [1]; 97.2% in assay [2]; 122% in [3]; 110% in [4]; 120% in [5]; 123% in assay [6]. In addition, the growth was 105% in assay [7]; 96.3% in [8]; 94.7% in assay [9]; 118% in [10]; 118% in assay [11]; 98.3% in assay [12]. Also, the growth in assay [13] is 115%; in assay [14], 106%; in [15], 105%; in assay [16], 104%; in assay [17], 103%; in assay [18], 108%. In addition, the growth was 103% in [20] and 101% in assay [19].
Turning to `C[C@]12CCc3sc(Nc4ccc(F)cc4)nc3C1=CC[C@@H]1[C@@H]2CC[C@]2(C)C(=O)CC[C@@H]12`, the growth in assay [1] is 72.8%; in assay [2], 86.7%; in [3] it was 82.1%; in [4], 82%; in assay [5], 69.9%; in [6], 96.8%. For the same compound, the growth in [7] is 62%; in assay [8], 79.5%; in assay [9], 5.28% (active); in assay [10], 86%; in [11], 19.3%; in assay [12] it was 5.92% (active). The growth was 78.7% in assay [13]; 84.4% in assay [14]; 13.2% in assay [15]; 69.3% in assay [16]; 28.7% in [17]; 54.4% in assay [18]. Moreover, the growth in assay [20] is 85.9%; in assay [19] it was 90%.
In the case of `C[N+]1(CC#CC[N+]2(C)CCCC2)CCCC1`, the growth in [1] is 111%; in assay [2] it was 91.1%; in assay [3] it was 99.8%; in assay [4] it was 105%; in [5], 106%; in assay [6], 90.6%. In addition, the growth was 99.5% in assay [7]; 107% in [8]; 99.2% in assay [9]; 103% in assay [10]; 106% in assay [11]; 106% in assay [12]. The growth is 99% in assay [13]; 102% in [14]; 103% in [15]; 95.9% in assay [16]; 98.6% in assay [17]; 105% in assay [18]. Also, the growth was 105% in assay [20] and 103% in assay [19].
Take `O=C(NCCCN1CC1)Nc1cccc2ccccc12`: the growth was 104% and 92.7% in assay [1]; 102% and 92.4% in assay [2]; 116% and 102% in [3]; 48.9% and 87.9% in assay [4]; 109% and 91% in [5]; 90.5% in [6]. Also, the growth in assay [7] was 108% and 79.1%; in [8], 97.3% and 91.6%; in [9], 108% and 103%; in assay [10] it was 106% and 103%; in assay [11], 104% and 102%; in assay [12], 86.4%. Further, the growth was 75.8% and 104% in assay [13]; 94.3% and 105% in [14]; 108% and 107% in assay [15]; 83.5% and 96.9% in [16]; 114% and 88.2% in [17]; 93.7% and 113% in assay [18]. In addition, the growth in [20] is 96.9% and 94.2%; in assay [19] it was 99.6% and 98.8%.
Turning to `O=CC1(c2ccccc2)CCN(Cc2ccccc2)CC1`, the growth in assay [1] is 101%; in [2], 98.2%; in [3], 105%; in [4], 112%; in assay [5], 110%; in [6], 97.3%. The growth is 105% in assay [7]; 95.4% in assay [8]; 108% in assay [9]; 109% in assay [10]; 106% in [11]; 105% in assay [12]. The growth in assay [13] is 105%; in assay [14], 104%; in assay [15], 115%; in assay [16], 99.6%; in assay [17] it was 99%; in assay [18] it was 106%. In addition, the growth in assay [20] is 99.5%; in assay [19], 98.8%.
For `CCOC(=O)c1cncn1C(C)c1ccccc1` (centres undefined), the growth is 118% in [1]; 105% in [2]; 101% in [3]; 97.7% in assay [4]; 118% in [5]; 95.8% in assay [6]. For the same compound, the growth in assay [7] is 94.3%; in assay [8] it was 103%; in assay [9], 97%; in [10] it was 109%; in assay [11], 120%; in assay [12] it was 96.7%. Moreover, the growth in [13] is 109%; in [14] it was 112%; in assay [15], 103%; in [16], 113%; in assay [17] it was 104%; in assay [18] it was 107%. Further, the growth in [20] and in [19] was 103% in each case.
In the case of `Oc1cc(N2CC2)c(O)cc1N1CC1`, the growth is -37.9% (active) in [1]; -16.4% (active) in assay [2]; 20.4% in [3]; -12.8% (active) in assay [4]; -14.6% (active) in assay [5]; 5.86% (active) in assay [6]. Further, the growth is -74.7% (active) in assay [7]; -1.9% (active) in [8]; 22.3% in [9]; -72.7% (active) in assay [10]; 9.43% (active) in [11]; 17.1% in assay [12]. Also, the growth is -89.6% (active) in [13]; 96.9% in assay [14]; -78% (active) in assay [15]; 7.87% (active) in assay [16]; 15.9% in assay [17]; -12% (active) in assay [18]. In addition, the growth in [20] was -47.1% (active); in [19], -50.4% (active).
Consider `CC/C(=C(\c1ccc(OCCN2CCOCC2)cc1)c1ccc(OC(=O)Cc2ccccc2)cc1)c1ccc(Cl)cc1`, for which the growth in [1] was 104%; in [2], 106%; in assay [3] it was 87.9%; in assay [4] it was 103%; in assay [5] it was 106%; in assay [6], 94.4%. The growth in assay [7] is 92.8%; in assay [8], 101%; in assay [9] it was 107%; in assay [10] it was 120%; in assay [11], 101%; in assay [12] it was 82.4%. Moreover, the growth in assay [13] is 95.1%; in assay [14], 109%; in assay [15] it was 114%; in assay [16], 94.1%; in [17], 99.4%; in [18], 105%. For the same compound, the growth in assay [20] is 107%; in [19] it was 102%.
